# Assay outcomes as filed in PubChem BioAssay.
# Sampled rows, rich in hits. Any-hit rate of the full collection: about 27%.
# CYP2C9 inh: blockers of cytochrome P450 2C9 activity – biochemical, luminescence, ADME assay, primary screen; P11712; CYP2C9 Supersomes, luciferin-H conversion; inhibition, % at 5 µM; 96,000 tested, 20% active; AID 777, 2007;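 active = blocking of liver enzyme CYP2C9 beyond about 50% at 5 µM, limit read from the data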
# Target sequence (P11712 whole entry, looked up): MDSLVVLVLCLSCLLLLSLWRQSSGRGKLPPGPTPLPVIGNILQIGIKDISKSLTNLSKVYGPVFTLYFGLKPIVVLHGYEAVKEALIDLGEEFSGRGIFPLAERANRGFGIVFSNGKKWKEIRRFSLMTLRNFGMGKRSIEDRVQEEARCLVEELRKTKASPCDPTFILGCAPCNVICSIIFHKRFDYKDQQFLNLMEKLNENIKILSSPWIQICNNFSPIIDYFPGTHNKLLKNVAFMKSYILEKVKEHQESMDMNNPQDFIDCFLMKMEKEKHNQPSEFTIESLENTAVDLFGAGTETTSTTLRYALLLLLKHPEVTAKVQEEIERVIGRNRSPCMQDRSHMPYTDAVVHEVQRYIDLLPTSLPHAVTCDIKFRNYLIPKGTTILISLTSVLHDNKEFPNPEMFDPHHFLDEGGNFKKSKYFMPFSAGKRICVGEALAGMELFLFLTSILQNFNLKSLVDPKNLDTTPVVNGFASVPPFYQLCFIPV
# CYP2C9 act: human CYP2C9 activators, primary screen, biochemical, luminescence; Cytochrome P450 2C9 (Homo sapiens), P11712; recombinant CYP2C9, luciferin-H conversion; active compounds read high; factor 1 = untreated enzyme, 0 = blocked; activation factor at 5 µM; 96,000 tested, 1.4% active; AID 1024, 2008;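 active = activation factor of 2 or more for CYP2C9 at a 5 µM dose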;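 also: 0 = sulfaphenazole-blocked wells and 1 = vehicle-only wells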
# Cav3 T inh: Cav3.2 calcium influx blockers – cell-based, Fluo-4 calcium fluorescence, FDSS, MLSMR library, primary screen; Voltage-dependent T-type calcium channel subunit alpha-1H (Homo sapiens), O95180; Cav3.2-expressing cells; active compounds read low; B-score at 10 µM; 100,000 tested, 4% active; AID 449739, 2010;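 active = single-dose well whose peak fluorescence ratio is a statistical outlier from its plate by either plate-standardised score or position-corrected B-score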
# CYP2C19 inh: blockers of cytochrome P450 2C19 activity – biochemical, luminescence, ADME assay, primary screen. P33261. CYP2C19 Supersomes, luciferin-H EGE luminescence, 30 min. inhibition, % at 5 µM. 96,000 tested, 21% active;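 active = CYP2C19 inhibition above a set limit at 5 µM in the primary screen, cut at about 50% in these data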;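 also: plate controls were negative control wells for no effect and 2.5 mM tranylcypromine positive control for full effect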
# CYP2C19 act: human CYP2C19 activators, primary screen, biochemical, luminescence; Cytochrome P450 2C19 (Homo sapiens), P33261; recombinant CYP2C19, luciferin-H EGE luminescence; active compounds read high; 0 = fully inhibited enzyme, 1 = untreated enzyme; activation factor at 5 µM; 96,000 tested, under 10 active; AID 1025, 2008;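 active = activation factor of at least 2 at 5 µM in the primary screen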;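 also: 0 = wells with 2.5 mM tranylcypromine and 1 = vehicle-only wells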
# Numbers without * were called inactive; . = no result given.
SMILES,CYP2C9 inh,CYP2C9 act,Cav3 T inh,CYP2C19 inh,CYP2C19 act
CCN(CC(=O)NCCc1ccccc1)S(=O)(=O)c1ccc(Br)cc1,-51,1.5,-1.1,34,0.7
COc1ccc(/C=N/NC(=O)c2cccc([N+](=O)[O-])c2)cc1OS(=O)(=O)c1ccc(C)cc1,18,0.8,-2.3,21,0.8
Nc1cccc(-n2nncc2-c2ccc(Cl)cc2)c1,16,0.8,-0.033,77*,0.2
COc1ccc(-c2nnc(SCC(=O)N3CCCC(C)C3)o2)c(OC)c1 (centres undefined),20,0.8,-0.17,71*,0.3
Cc1ccc2c(c1)c1cccc3c1n2CCN3CCC(N)=O,74*,0.3,0.0021,31,0.7
Cc1ccc(C2SCC(=O)N2Cc2cn3ccsc3n2)o1 (centres undefined),-12,1.1,0.61,27,0.7
COc1ccc2oc(C(F)(F)C(F)F)cc(=O)c2c1,33,0.7,0.28,54*,0.5
Cc1nn(C(=O)N2CCOCC2)c(C)c1CN1C(=O)c2ccccc2C1=O,.,.,0.63,.,.
CC1CCN(S(=O)(=O)c2ccc3ncn(CC(=O)N(C)Cc4ccccc4)c(=O)c3c2)CC1,49,0.5,-4.6*,18,0.8
COC(=O)c1c(C)[nH]c(C(=O)OCc2ccc(F)cc2)c1C,21,0.8,-1.3,32,0.7
COc1ccc(C(=O)c2coc3ccc(O)c(CN4CCCCC4)c23)cc1,19,0.8,0.54,40,0.6
Cc1cc(C(=O)N2CCc3ccccc32)n(-c2ccccc2)n1,68*,0.3,-0.0014,75*,0.2
c1ccc(CN2CCN(c3nc(N4CCOCC4)c4ccccc4n3)CC2)cc1,.,.,-1.6,.,.
CN(C)S(=O)(=O)N1CCC(c2ccc(F)cc2)C(COc2ccc3c(c2)OCO3)C1 (centres undefined),95*,0.1,.,79*,0.2
O=C(Nc1c(-c2ccccc2)nc2ccccn12)c1ccco1,24,0.8,0.8,2,1
Cc1cc(C)c(S(=O)(=O)N(C)Cc2cnn(C)c2)c(C)c1,-97,2*,-0.033,88*,0.1
O=S(=O)(c1ccc(Cl)cc1)N1CCSC1c1ccco1 (centres undefined),51*,0.5,-1.7,98*,0
O=C(CSc1nc2cc(Cl)ccc2s1)N1CCN(C(=O)c2ccco2)CC1,86*,0.1,-1.9,86*,0.1
Fc1ccc(Cn2nnnc2CN2CCc3ccccc3C2)cc1,47,0.5,-1.2,58*,0.4
COc1cc2c(cc1OC)CN(CC(=O)Nc1ccc3c(c1)OC(F)(F)O3)CC2,40,0.6,.,30,0.7
O=C(CCCc1nc(-c2ccccc2Cl)no1)NCc1cccnc1,1,1,0.31,61*,0.4
COC(=O)C1=C(C(C)=O)C(c2ccc(C(=O)OC)cc2)n2nnnc2N1 (centres undefined),83*,0.2,0.44,12,0.9
O=C1CC(c2ccc(Cl)cc2)n2nc(N3C(=O)c4ccccc4C3=O)nc2N1 (centres undefined),32,0.7,-0.54,29,0.7
Cc1cc(NC(=O)CCC(=O)N(CC(=O)NCC2CCCO2)Cc2ccc(F)cc2)no1 (centres undefined),.,.,0.56,.,.
COC(=O)c1[nH]c2cc(OC)ccc2c1NC(=O)CCN1CCN(c2cccc(C)c2C)CC1,26,0.7,-0.23,4,1
SMILES,CYP2C9 inh,CYP2C9 act,Cav3 T inh,CYP2C19 inh,CYP2C19 act
Cc1nnc(SCC(=O)NCc2ccc3c(c2)OCO3)[nH]c1=O,68*,0.3,-0.55,2,1
COc1ccccc1Nc1nc2ccccc2n1C,.,.,0.23,.,.
O=C(O)c1cc(C2CC2)nn1-c1ccccc1,-13,1.1,-0.077,-6,1.1
Cc1ccc(N2C(=O)CSC2c2cccnc2)cc1F (centres undefined),-6,1.1,-0.094,12,0.9
Cc1ccc2c(c1)cc1c(=O)[nH]ncn12,-21,1.2,.,-12,1.1
Nc1c(C(=O)NCc2ccco2)c2nc3ccccc3nc2n1CCc1ccccc1F,52*,0.5,.,38,0.6
CC(=O)c1cccc(N(CC(=O)Nc2ccc(F)cc2F)S(C)(=O)=O)c1,11,0.9,0.56,76*,0.2
